Measurements: the supplement of paper PMC8007513
Counter-ions that a name gives are not always drawn. ± gives the standard error. Screen size: about 1,300 compounds; about 75 (6%) showed an effect of 50% or more. For the sample, strong results were picked, then their nearest neighbours and some compounds at random.

Tested on: Trichoderma virens ATCC 9645
Experiment: growth yield (OD600) relative to untreated control; higher = less growth inhibition
Details: compound concentration: 100 uM
Procedure, shortened: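 A biocide at 200 ng ml^−1 was co-applied to some wells, and library compounds were present in all test wells at 100 μM final. The wells held 100 μl of Trichoderma virens ATCC 9645 spores at 15,000 spores ml^−1 in potato dextrose broth, grown at 30 °C in 96-well plates, with OD600 read at 40 h and 72 h. Results are relative growth against the control without either agent, averaged across duplicate screens.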

SMILES	growth yield (40 h) [%]	growth yield (72 h) [%]
O=C(Cn1ccnc1[N+](=O)[O-])NCCO [Etanidazole]	101 ± 2.2	98 ± 1.9
CC1=C(C(=O)O)N2C(=O)[C@@H](NC(=O)[C@H](N)c3ccc(O)cc3)[C@H]2SC1 [Cefadroxil]	104 ± 8.9	106 ± 9.1
CC(C)(O/N=C(\C(=O)N[C@@H]1C(=O)N2C(C(=O)[O-])=C(C[n+]3ccccc3)CS[C@H]12)c1csc(N)n1)C(=O)O [Ceftazidime pentahydrate]	102	102 ± 1.1
Cc1onc(-c2ccccc2)c1C(=O)N[C@@H]1C(=O)N2[C@@H]1SC(C)(C)[C@@H]2C(=O)O [Oxacillin sodium]	111 ± 1.6	105 ± 1.4
CC(C)CC(=O)N[C@H](C(=O)N[C@H](C(=O)N[C@@H](CC(C)C)[C@@H](O)CC(=O)N[C@@H](C)C(=O)N[C@@H](CC(C)C)[C@@H](O)CC(=O)O)C(C)C)C(C)C [Pepstatin A]	106 ± 5.4	102 ± 7.8
O=C1CN(/N=C/c2ccc(-c3ccc([N+](=O)[O-])cc3)o2)C(=O)N1 [Dantrolene sodium salt]	93.4 ± 2.2	99.7 ± 1.4
O=C1c2c(O)cccc2Cc2cccc(O)c21 [Anthralin]	96.7 ± 3.6	89.5 ± 2.8
CC[C@@H]([C@H](C)O)n1ncn(-c2ccc(N3CCN(c4ccc(OC[C@@H]5CO[C@@](Cn6cncn6)(c6ccc(F)cc6F)C5)cc4)CC3)cc2)c1=O [Posaconazole]	8.9 ± 8.9	5.77 ± 5.6
COC(=O)C1=C(C)NC(C)=C(C(=O)OCC(C)C)C1c1ccccc1[N+](=O)[O-] (stereo unspecified) [Nisoldipine]	25.6 ± 0.48	23.9 ± 2.3
CCC[C@H](N[C@@H](C)C(=O)N1[C@H](C(=O)O)C[C@@H]2CCCC[C@@H]21)C(=O)OCC [Perindopril]	101 ± 3.5	96.9 ± 2.5
COc1ccc(C[C@@H]2c3cc(OC)c(OC)cc3CC[N@+]2(C)CCC(=O)OCCCCCOC(=O)CC[N@@+]2(C)CCc3cc(OC)c(OC)cc3[C@H]2Cc2ccc(OC)c(OC)c2)cc1OC [Cisatracurium besylate]	95 ± 1.3	94 ± 3.4
CCOC(=O)N1CCC(=C2c3ccc(Cl)cc3CCc3cccnc32)CC1 [Loratadine]	19.2 ± 12	73.6
O=C(O[C@@H]1C[C@@H]2C[C@H]3C[C@H](C1)N2CC3=O)c1c[nH]c2ccccc12 [Dolasetron mesilate]	106 ± 3.3	104 ± 1.9
CC(=O)N1CCN(c2ccc(OCC3COC(Cn4ccnc4)(c4ccc(Cl)cc4Cl)O3)cc2)CC1 (stereo unspecified) [Ketoconazole]	2.22 ± 1.3	1.68 ± 0.84
Clc1ccc(CO/N=C(\Cn2ccnc2)c2ccc(Cl)cc2Cl)c(Cl)c1 [Oxiconazole Nitrate]	1.59 ± 1.6	0.839 ± 0.84
O=C(O)C[C@H](O)C[C@H](O)/C=C/c1c(C2CC2)nc2ccccc2c1-c1ccc(F)cc1 [Pitavastatin calcium]	4.13	2.94
O=C(Nc1ccc([N+](=O)[O-])cc1Cl)c1cc(Cl)ccc1O [Niclosamide]	96.1 ± 0.16	96.59 ± 0.1
CC(C)NCC(O)c1cc(O)cc(O)c1 (stereo unspecified) [Metaproterenol sulfate, orciprenaline sulfate]	99.1 ± 1.6	99.95 ± 0.1
CN1[C@@H]2CC[C@H]1C[C@@H](OC(c1ccccc1)c1ccccc1)C2 [Benztropine mesylate]	105 ± 3.6	102 ± 1.7

SMILES	growth yield (40 h) [%]	growth yield (72 h) [%]
COCCOC(=O)C1=C(C)NC(C)=C(C(=O)OC(C)C)C1c1cccc([N+](=O)[O-])c1 (stereo unspecified) [Nimodipine]	95.3 ± 7.3	97.7 ± 9
CC(C)(C)NC(=O)[C@@H]1C[C@@H]2CCCC[C@@H]2CN1C[C@@H](O)[C@H](Cc1ccccc1)NC(=O)[C@H](CC(N)=O)NC(=O)c1ccc2ccccc2n1 [Saquinavir mesylate]	110 ± 3.3	107 ± 3.1
CN(C)CCn1nnnc1SCC1=C(C(=O)O)N2C(=O)[C@@H](NC(=O)Cc3csc(N)n3)[C@H]2SC1 [Cefotiam hydrochloride]	102 ± 1.4	102.2 ± 0.73
Nc1nc2n[nH]nc2c(=O)[nH]1 [Azaguanine-8]	3.49 ± 0.95	2.62 ± 0.1
Clc1ccc(CCC(Cn2ccnc2)Sc2c(Cl)cccc2Cl)cc1 (stereo unspecified) [Butoconazole nitrate]	3.49	2.31
CCCSc1ccc2[nH]c(NC(=O)OC)nc2c1 [Albendazole]	73.2 ± 3.6	84.3 ± 5.5
NCc1ccc(S(N)(=O)=O)cc1 [Mafenide hydrochloride]	107 ± 2.5	111 ± 4.2
CCN(CC)C(=S)SSC(=S)N(CC)CC [Disulfiram]	27.2 ± 17	67.8 ± 12
Cc1cc2cc3c(C)cc(=O)oc3c(C)c2o1 [Trioxsalen]	42.1 ± 0.48	73.7 ± 4.5
N[C@@H](Cc1cc(I)c(Oc2ccc(O)c(I)c2)c(I)c1)C(=O)O [Liothyronine]	91.3 ± 3.3	97.3 ± 1.1
CN1CC2c3ccccc3Oc3ccc(Cl)cc3C2C1 (stereo unspecified) [Asenapine maleate]	100 ± 1.3	106 ± 1.3
CC(C)(C)NC(=O)[C@H]1CC[C@H]2[C@@H]3CC[C@H]4NC(=O)C=C[C@]4(C)[C@H]3CC[C@]12C [Finasteride]	84 ± 5.9	81.1 ± 2
CCCN(CCC)CCc1cccc2c1CC(=O)N2 [Ropinirole hydrochloride]	99.43 ± 0.64	103 ± 1.1
Cc1cc(NS(=O)(=O)c2ccc(N)cc2)no1 [Sulfamethoxazole]	40 ± 4.8	82.9 ± 2.1
C[C@H](Cc1cc2c(c(C(N)=O)c1)N(CCCO)CC2)NCCOc1ccccc1OCC(F)(F)F [Silodosin]	105	100 ± 2.3
COc1ccc(C(=O)c2ccccc2O)c(O)c1 [Dioxybenzone]	22.2	45.1 ± 2.7
CN(C)[C@@H]1C(O)=C(C(N)=O)C(=O)[C@@]2(O)C(O)=C3C(=O)c4c(O)cccc4[C@@](C)(O)[C@H]3C[C@@H]12 [Tetracycline hydrochloride]	95.9	76.2 ± 15
CC(COc1ccccc1)N(CCCl)Cc1ccccc1 (stereo not drawn) [Phenoxybenzamine hydrochloride]	104 ± 4.6	103 ± 4.2
N=C(N)NC(=O)Cc1c(Cl)cccc1Cl [Guanfacine hydrochloride]	97.1 ± 1.4	101.3 ± 0.63
